Only some compounds are listed: those with a hit (about 7.9% of all), similar ones and a draw of the others.
SW480 rereplic: A quantitative high throughput screen for small molecules that induce DNA re-replication in SW480 colon adenocarcinoma cells; 340,000 tested, 1.8% active; Potency, µM (series often up to 46.1 µM), for the others: at the highest dose re-replication activation, most hits filed as activators; AID 624297, 2012; SW480 DNA re-replication, Hoechst DNA content imaging, 48 h; also: % of control where 0% means no effect; nearly all actives have a fitted effect of over 55% in size
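DNA re-replication was detected as more nuclei of elevated Hoechst intensity after 48 hr exposure to compound (23 nL pinned per well of 250 cells).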
HT1080-NT tox: qHTS for induction of synthetic lethality in tumor cells producing 2HG: qHTS for the HT-1080-NT fibrosarcoma cell line. Potency, µM (titrated, usually from 46.1 µM), for inactives: at the top dose activity, negative = less viability, hits mostly cytotoxic. 360,000 tested, 1.6% active. AID 686970, 2013. HT-1080-NT fibrosarcoma viability, CellTiter-Glo ATP luminescence, 48 h;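 also: NT is the 2HG producing partner of a matched IDH1 knockdown line; 0% = DMSO-treated cells and -100% = media-only wells without cells; nearly all actives have a fitted effect of over 55% in size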
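Read-out is CellTiter-Glo luminescence after 10 minutes at room temperature, following 48 hours' compound treatment of HT-1080-NT cells (750 cells/well, RPMI, 5% FBS, 37 degrees C).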
MCF10A rerep: A quantitative high throughput screen for small molecules that induce DNA re-replication in MCF 10a normal breast cells; MCF 10A DNA re-replication, Hoechst nuclear intensity, 48 h; 350,000 tested, 2.9% active; Potency, µM (series often up to 46.1 µM), without a hit: at the highest dose activity, positive = re-replication, most hits filed as activators; also: % of control where 0% means no effect; nearly all actives have a fitted effect of over 50% in size
KB-V1 MDR tox: qHTS assay for MDR1-selective chemotherapeutics: Primary screen using the drug-selected MDR subline cells KB-V1 | KB-V1 MDR cells viability, CellTiter-Glo, 72 h | Potency, µM (titrated, usually from 46.1 µM), usual class: cytotoxic | 400,000 tested, 3.4% active | AID 1347076, 2019; also: % is scaled to controls: 0 for no effect and ±100 for the full control effect; nearly all actives have a fitted effect of over 60% in size
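Cytotoxicity via CellTiter-Glo luminescence after 72 h compound exposure at 37 degrees C. Cells: drug-selected KB-V1 line, DMEM phenol-red free plus 10% FBS. Compounds tested at multiple concentrations; normalized data fitted to concentration-effect curves.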
KB-3-1 tox: qHTS assay for MDR1-selective chemotherapeutics: Primary screen using the parental adenocarcinoma cell KB-3-1; KB-3-1 viability, CellTiter-Glo ATP luminescence, 72 h; Potency, µM (highest dose often 46.1 µM), actives largely listed as cytotoxic; 400,000 tested, 1.4% active; AID 1347075, 2019; also: % is scaled to controls: 0 for no effect and ±100 for the full control effect; nearly all actives have a fitted effect of over 60% in size
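Using CellTiter-Glo luminescence, growth of non-resistant KB-3-1 adenocarcinoma cells is assessed 72 h after pin-tool compound addition at 37 °C. Normalized responses across the concentration series yield fitted curves.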
HT1080 IDH1KD tx: qHTS for induction of synthetic lethality in tumor cells producing 2HG: qHTS for the HT-1080-IDH1KD cell line; Potency, µM (highest dose often 46.1 µM), for inactives: at the highest dose activity, negative = toxicity, hits mostly cytotoxic; AID 686971, 2013; HT-1080 IDH1 knockdown viability, ATP luminescence, 48 h; 360,000 tested, 2% active;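 also: 0% = DMSO wells and -100% = cell-free medium wells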
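Using the IDH1-knockdown HT-1080 line run in the same batch and compound series as the NT line, viability after 48 h at 37 °C was determined by CellTiter-Glo luminescence and expressed as % activity.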
* hit, by the source's call; i = inactive; ? = inconclusive; · = not tested or not shown; [ ] = another dose, or the depositor's remark. Calls follow the shape of the dose curve; as a rule, active = well fitted curve in the direction sought with a large enough effect; inconclusive = small, poorly fitted or top-dose-only effect, or another doubt; inactive = no such curve, though single readings can be large; an effect the other way counts as inactive or inconclusive. Potency is read from the fitted curve at half-maximal effect.

SMILES	SW480 rereplic	HT1080-NT tox	MCF10A rerep	KB-V1 MDR tox	KB-3-1 tox	HT1080 IDH1KD tx
CCOc1ccc(NC(=O)CN(C)CC(=O)Nc2ccccc2SC)cc1OCC	3%	0%	1%	3.7µM*	i	-3%
Cc1ccc(C)c(OCC(O)CN2CCC(CN3C(=O)c4cccc5cccc(c45)C3=O)CC2)c1 (stereo unspecified)	-1%	0%	?	2.6µM*	18µM*	0%
COc1cccc(CNC(=O)N2CCN(S(=O)(=O)c3ccc(Cl)cc3)CC2)c1	6%	-6%	1%	?	i	-2%
Cc1ccc(-c2nc(N)sc2-c2ccc(C)cc2)cc1	3%	?	23µM*	?	?	?
CC(OC(=O)/C(C#N)=C/c1ccc(N(C)C)cc1)C(=O)N(C)Cc1ccccc1 (stereo unspecified)	?	-1%	16µM*	i	i	-22%
CCC(=O)Nc1c(-c2cccs2)c(=O)c2ccccc2n1C	-10%	7%	-3%	i	i	16%
C#CCN(C[C@@H]1[C@@H](OC(=O)NC2CC2)[C@@H](OC(=O)NC2CC2)CN(C(=O)OC(C)C)N1C(=O)OC(C)C)S(=O)(=O)c1ccc(C)cc1	·	-1%	·	i	i	-4%
Brc1ccc(CSc2ccc3nnc(-c4ccccn4)n3n2)cc1	-2%	-22%	10%	15µM*	i	-26%
O=C(CSc1nc2ccccc2c(=O)[nH]1)Nc1ccc(S(=O)(=O)N2CCCC2)cc1	-2%	?	0%	i	i	?
Cc1ccc(S(=O)(=O)c2nc(C)c3c(n2)CCC3)cc1	-1%	-3%	-2%	i	i	1%
CN(C)/C=C1/C=C(c2ccccc2)OC1=O	?	?	18µM*	i	i	?
CCOC(=O)C(C)Sc1nnc2c3ccccc3n(C)c2n1 (stereo unspecified)	-8%	10%	1.8µM*	i	i	2%
CCCNC(=O)c1nc(C)n(-c2ccc([N+](=O)[O-])cc2)n1	-7%	8%	0%	i	i	16%
Cc1ccccc1NCc1ccccc1O	-6%	2%	0%	i	i	1%[9.24 µM]
COc1ccc(Cl)c(Cn2c(NCCCN(C)C)nc3c2c(=O)n(C)c(=O)n3C)c1	-5%	2%	4%	?	i	15%
Cn1c(=O)c2[nH]c(CN3CCN(Cc4ccccc4)CC3)nc2n(C)c1=O	-2%	-1%	-2%	i	i	0%
CCNc1nc(NCC)nc(SCCOc2ccc(C)cc2)n1	8%	-13%	21µM*	?	?	?
CCCCNC(=O)[C@H](CSCc1ccccc1)N1Cc2ccccc2C1=O	-2%	-7%	-4%	i	i	0%
NC(N)=N/N=C/c1cccc([N+](=O)[O-])c1O	-2%	12%	0%	i	i	12%
CCN(Cc1ccccc1)c1ccc(/C=N/NC(=O)c2cccc(S(=O)(=O)N3CCOCC3)c2)cc1	15%	?	?	?	?	21µM*
CSc1nc2nc3c(cc2c(=O)n1-c1cccc(C)c1)COC(C)(C)C3	-6%	0%	6%	i	i	3%
Cc1cc(C)n(S(=O)(=O)/C=C/c2ccccc2)n1	?	2.8µM*	16µM*	?	?	?
CCC(=O)N1CCC1(C)C(=O)Nc1cccc(OC)c1 (stereo unspecified)	·	17%	·	i	i	3%
C=CCNC(=O)/C(=C\c1ccc2c(c1)OCO2)NC(=O)c1ccc(Br)cc1	-85%	-8%	-5%	23µM*	i	-3%
O=C(COc1ccc2c(-c3ccccc3)cc(=O)oc2c1)NCc1cccs1	-1%	-7%	-1%	i	i	-17%
SMILES	SW480 rereplic	HT1080-NT tox	MCF10A rerep	KB-V1 MDR tox	KB-3-1 tox	HT1080 IDH1KD tx
CC1CCCCN1C(=O)CSc1nnc(-c2ccccc2Cl)o1 (stereo unspecified)	·	·	·	i	i	·
O=[N+]([O-])c1cc(S(=O)(=O)Oc2ccccc2)ccc1Cl	3.3µM*	15µM*	?	?	?	18µM*
CCCCN(C)c1nc(-c2ccco2)c2c(c1C#N)CC(C)(C)OC2	16µM*	?	?	i	i	-22%
COc1ccc(N2CCC(CNC(=O)Nc3ccccc3)C2)cc1 (stereo unspecified)	-15%	1%	19%	16µM*	i	8%
O=c1[nH]c2cc([N+](=O)[O-])cc(Cl)c2c2ccccc12	·	4%	·	12µM*	i	3%
c1ccc2c(-c3cc(C4CCNCC4)[nH]n3)cccc2c1	13%	23µM*	?	i	?	21µM*
N#Cc1cnc2cc(-c3ccccc3)nn2c1N	-19%	?	13%	2.6µM*	?	?
COc1ccc(N(CC(=O)NCc2ccccc2C)S(=O)(=O)c2ccc(C)cc2)cc1OC	-3%	1%	-1%	i	i	-10%
COc1ccccc1CNc1nc(NCc2cccs2)nc2ccsc12	·	?	·	i	i	?
COc1ccc(/C=C(/NC(=O)c2ccccc2)c2nc3ccccc3[nH]2)cc1OC	?	-8%	21µM*	i	i	-5%
COc1ccc(CNC(=O)C2CCCN(c3ncnc4c3nc3n4CCCCC3)C2)cc1 (stereo unspecified)	-1%	12%	1%	i	i	1%
O=C(CNc1ccccc1-c1ccccc1)NCc1ccccc1	5%	-2%	15%	16µM*	i	-2%
Cc1cc(NCCNC2=CC(=O)CCC2)nc2ccccc12	-5%	7%	-4%	i	i	4%
CCn1cc(C(=O)NCc2ccc3c(c2)OCO3)c(=O)c2cc(F)c(N3CCN(C(=O)c4ccco4)CC3)cc21	?	18µM*	?	i	?	18µM*
Cn1nc(C(=O)OCC(=O)c2ccc[nH]2)c2ccccc2c1=O	?	14%	-1%	i	i	13%
CCOC(=O)C1CCCN(C(=O)c2cc3c(C)nc4ccccc4c3o2)C1 (stereo unspecified)	-1%	0%[9.24 µM]	20%	13µM*	i	-6%
